Source: PubChem (National Center for Advancing Translational Sciences (NCATS))
In the library only some 12% were active in any assay of this set; here they are far more common.
Pf growth 48h = inhibits P. falciparum growth in the first generation, 48 h; P. falciparum luciferase growth in erythrocytes, 48 h; Potency, µM (highest dose often 28.7 µM), without a hit: at the top dose activity change, negative = inhibition, most hits filed as inhibitors; actives 5.9% (n = 310,000); further: on the % scale 0 is the no-effect control and ±100 the full control effect
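First compound was added to culture medium, then infected red cells at 0.1% parasitemia and 2% hematocrit (final). After incubation at 37 C under 5% CO2, luciferase detection reagent was dispensed and light output recorded.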
Pf growth 96h = P. falciparum growth inhibition at 96 hour, primary screen for plastid delayed-death inhibitors; P. falciparum luciferase reporter growth, 96 h; Potency, µM (highest dose often 28.7 µM), inactives show at the top dose activity change, negative = inhibition, actives largely listed as inhibitors; actives 6.9% (n = 320,000); AID 504834; further: on the % scale 0 is the no-effect control and ±100 the full control effect
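Infected RBCs, 2% Hct / 0.05% parasitemia final; luciferase-reporter P. falciparum; cpd 96 h, 37 C, 5% CO2; luciferase detection reagent; luminescence.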
AmpC inh no detg = inhibitors of E. coli AmpC beta-lactamase without detergent; P00811; AmpC nitrocefin hydrolysis, absorbance 480 nm, 0.0001% Triton; Potency, µM (top dose mostly 57.1 µM), inactives show at the highest dose activity change, negative = inhibition, actives largely listed as inhibitors; actives 0.52% (n = 330,000); AID 485341;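 further: plate controls were no compound for no effect and no enzyme for full effect; nearly all actives have a fitted effect of over 20% in size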
Target sequence (P00811 whole entry, looked up): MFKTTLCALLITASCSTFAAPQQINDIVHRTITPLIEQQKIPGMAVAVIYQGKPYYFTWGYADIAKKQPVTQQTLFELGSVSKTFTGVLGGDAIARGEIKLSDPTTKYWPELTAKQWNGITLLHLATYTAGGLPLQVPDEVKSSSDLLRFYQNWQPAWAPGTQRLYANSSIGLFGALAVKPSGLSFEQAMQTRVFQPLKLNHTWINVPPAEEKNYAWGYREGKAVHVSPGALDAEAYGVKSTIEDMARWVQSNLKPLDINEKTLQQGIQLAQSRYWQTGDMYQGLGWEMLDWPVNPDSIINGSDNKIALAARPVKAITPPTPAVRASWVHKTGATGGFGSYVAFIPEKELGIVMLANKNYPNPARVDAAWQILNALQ
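20 mM phosphate pH 7.0 + 0.01% (detergent screen) or 0.0001% Triton X-100; 5.3 nM AmpC reagent; cpd preinc 15 min RT; nitrocefin (800 uM stock) to start; A480 q20 s × 4 min; Activity was normalised to no-enzyme and no-compound control wells.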
SARS PLP yeast = SARS-CoV PLP inhibition in yeast | S. cerevisiae expressing SARS-CoV PLpro, growth rescue | Potency, µM (titrated, usually from 32.9 µM), without a hit: at the highest dose activity, positive = growth rescue, usual class: activators | actives 0.19% (n = 330,000) | AID 485353; calls by dose curve; further: 0% is about no effect; nearly all actives have a fitted effect of over 55% in size
AmpC detergent = AmpC beta-lactamase inhibition with detergent present; AmpC hydrolysis of nitrocefin, absorbance 480 nm, 0.01% Triton; Potency, µM (series often up to 114 µM), without a hit: at the top dose activity change, negative = inhibition, hits mostly inhibitors; actives 0.041% (n = 370,000);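 further: 0% = no-compound wells and -100% = no-enzyme wells; nearly all actives have a fitted effect of over 25% in size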
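20 mM phosphate pH 7.0 + 0.01% (detergent screen) or 0.0001% Triton X-100; 5.3 nM AmpC reagent; cpd preinc 15 min RT; nitrocefin (800 uM stock) to start; A480 q20 s × 4 min; Activity was normalised to no-enzyme and no-compound control wells.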
Sm TGR block = inhibitors of Schistosoma mansoni thioredoxin glutathione reductase; actives 3% (n = 360,000); Potency, µM (highest dose often 114 µM), inactives show top-dose activity change, negative = inhibition, hits mostly inhibitors; purified TGR, DTNB reduction, TNB absorbance 405 nm; Q962Y6; AID 485364; further: on the % scale 0 is the no-effect control and ±100 the full control effect; nearly all actives have a fitted effect of over 60% in size
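First, TGR (20 nM dispensed) and NADPH were mixed with compound. Second, a 15 min room-temperature incubation followed. Third, further NADPH and then DTNB were added to start the reaction. Finally, TNB absorbance was monitored kinetically.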
Numbers without * were called inactive; i = inactive; ? = inconclusive; . = no result shown; [ ] = dose if it differs, or a comment. Unless noted, the call rests on the fitted dose curve; in most records, active means well fitted curve in the direction sought with a large enough effect; inconclusive means small, poorly fitted or top-dose-only effect, or another doubt; inactive means no such curve, though single readings can be large; an effect the other way counts as inactive or inconclusive. Potency means the concentration at half of the fitted maximal effect.

SMILES	Pf growth 48h	Pf growth 96h	AmpC inh no detg	SARS PLP yeast	AmpC detergent	Sm TGR block
CCN(CC)c1ccc(S(=O)(=O)N2CCOCC2)cc1NC(=O)Cn1nc(C)c([N+](=O)[O-])c1C	?	12µM*	108%	8%	-2%	-20%
COc1ccc(Cl)cc1NC(=O)CN(c1cccc(C)c1C)S(=O)(=O)c1ccccc1	.	.	.	.	-7%	-2%
Cc1cccc(Cn2c(N(C)Cc3ccccc3)nc3c2c(=O)[nH]c(=O)n3C)c1	12µM*	13µM*	37%	-2%	-8%	0%
COc1ccc(CNCc2ccc(C(=O)O)s2)cc1	.	.	.	.	5%	-26%
Cc1cc(NC(=O)C2CCCN(S(=O)(=O)c3cnc[nH]3)C2)ccc1Br (configuration not stated)	.	4.1µM*	-16%	0%	?	-4%
O=C(NCc1ccc(F)cc1)C1CCCN1C(=O)Nc1cccc(F)c1 (configuration not stated)	1%	?	-3%	?	-8%	-7%
CC(=O)N1CCc2cc(Br)cc(S(=O)(=O)N3CCC(C(=O)Nc4cccc(C)c4C)CC3)c21	.	.	.	.	7%	-3%
Clc1ccc(-c2csc(=Nc3cccnc3)n2CCCn2ccnc2)cc1Cl	12µM*	4.7µM*	190%	10%	-8%	-27%
CCOC(=O)c1cc(S(=O)(=O)N2CCN(c3cc(Cl)ccc3C)CC2)[nH]n1	.	.	.	.	-6%	1%
Cc1nn(C(=O)c2cccc(Cl)c2)c(C)c1S(=O)(=O)N1CCOCC1	.	.	.	.	?	20µM*
Cc1ccccc1N(CC(=O)NC1CCCC1)C(=O)c1oc(C(C)(C)C)cc1C	12µM*	?	0%	2%	14%	5%
O=C1CC(SC2=NCCS2)C(=O)N1c1ccc(Cl)cc1 (configuration not stated)	2%	i	-17%	-4%	-13%	56µM*
CCOc1ccc(CCNC(=O)Cn2ncn3c(cc4sc(C)cc43)c2=O)cc1OCC	.	.	.	.	1%	5%
CCOC(=O)c1ccc(NC(=O)c2sc3nc4n(c(=O)c3c2C)CCC4)cc1	?	15µM*	128%	-2%	-5%	-11%
CC(=O)Nc1ccc(Oc2nc(-c3ccccn3)nc3ccccc23)cc1	?	12µM*	57%	-2%	1%	2%
CCc1ccc(NC(=O)Cn2c(=O)n(CCCCC(=O)NCCc3ccc(Cl)cc3)c(=O)c3ccccc32)cc1	.	.	.	.	16%	4%
CN(C)c1ccc(NC(=O)Cn2cc(S(=O)(=O)Cc3ccccc3Cl)c3ccccc32)cc1	.	.	.	.	4%	-11%
Cc1ccc(OC(=O)C2c3ccccc3Oc3ccccc32)cc1C	-12%	5.2µM*	-16%	5%	2%	2%
CCOC(=O)c1c(C)[nH]c(C)c1S(=O)(=O)NCC(=O)Nc1ccc(C)c(N(C)C)c1	.	.	.	.	0%	14%
CCc1nc2c(c(=O)[nH]1)C1(CCCC1)Cc1ccccc1-2	2%	?	-25%	2%	-10%	-1%
COc1ccc(-n2nc3cc(C)c(N)c(Br)c3n2)cc1	20%	?	-17%	-3%	-3%	40µM*
Oc1nc(Nc2ccc(F)cc2)sc1/C=C1\C=Nc2ccccc21	13µM*	?	-47%	-1%	4%	-34%
Cc1ccc2c(c1)c1c3n2CCN(CC#N)C3CCC1 (configuration not stated)	?	?	-23%	0%	?	6%
CCN1CCN(CCCNC(=O)c2ccc(/C=C3/Sc4ccccc4N(Cc4ccccc4F)C3=O)cc2)CC1	?	?	216%	-12%	10%	-3%
CC(C)(C)C(Cn1ccnc1)NC(=O)c1ccc2nc(C3CC3)oc2c1 (configuration not stated)	?	?	1%	0%	4%	6%
SMILES	Pf growth 48h	Pf growth 96h	AmpC inh no detg	SARS PLP yeast	AmpC detergent	Sm TGR block
O=C(c1cccc2cccc(O)c12)N1CCCCC1	20%	15%	-13%	-11%	?	40µM*
O=C(OCc1nnn(Cc2ccccc2)c1-c1c(COC(=O)c2ccccc2)nnn1Cc1ccccc1)c1ccccc1	3.3µM*	1.9µM*	-12%	1%	-1%	4%
O=C(Cn1cc2c(n1)CCCC2)NCc1cccs1	.	5.2µM*	-6%	17%	?	0%
Cc1ccc(S(=O)(=O)N2CCC(C(=O)NC3CCCC3)CC2)cc1Cl	?	1.3µM*	-3%	-4%	4%	4%
O=C(Nc1ccc2c(c1)N(S(=O)(=O)c1cccs1)CCC2)c1c(F)cccc1Cl	?	?	-44%	-2%	-8%	-4%
C#CCOCCOCCOCCNc1nc(N2CCN(C(=O)Cn3cc(CCCCN)nn3)CC2)nc(N2CCN(C(=O)Cn3cc(CC(C)O)nn3)CC2)n1 (configuration not stated)	11%	-18%	202%	1%	-3%	-26%
N#Cc1c(SCC(=O)Nc2ccc(Cl)cc2Cl)sc2c(O)cc(=O)[nH]c12	2.9µM*	6%	-35%	4%	4%	-11%
N#CC1=C(N)N(c2ccc(F)cc2)C2=C(C1c1ccc(O)cc1)S(=O)(=O)CC2 (configuration not stated)	?	-34%[5.75 µM]	-39%	2%	2%	1.8µM*
CCCCOc1ccc(CCN)cc1Cl	5%	31%	-1%	-12%	-12%	-2%
CCc1nc2c(c(=O)[nH]1)C(CC)(CC)Cc1ccccc1-2	0%	-4%	-5%	-2%	4%	-2%
CCN(CC)CCN1C(=O)c2ccccc2NC1c1ccc(N(C)C)cc1 (configuration not stated)	0.41µM*	.	19%	-17%	-10%	-5%
O=C(Nc1cccc(Cl)c1)Nc1nnc(-c2ccncc2)s1	12µM*	5.2µM*	16µM*	7%	?	0%
CCc1ccc(NC(=O)c2nc3nc(C)cc(C(F)F)n3n2)cc1	.	.	.	.	4%	3%
CC(=O)N(Cc1cc2cc(C)ccc2[nH]c1=O)c1cccc(C)c1C	0%	9.3µM*	-5%	3%	?	0%
O=C(Nc1ccc(F)c(F)c1)C1=COCCO1	22%	45%	-9%	-2%	?	1%
